# IL-1B inflam inh = inhibitors of inflammasome signaling (IL-1 beta secretion); AID 743279; 4.7% of 360,000 active; THP-1 LPS/ATP IL-1B secretion, AlphaLISA, 16 h; stronger effect = lower value; activity change, % at 57.5 µM; in the data active = activity change below about -50%; inconclusive = mostly about -30% to -49%
#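 THP-1 cells pretreated 1 hr with compounds (up to 57.5 uM final), then stimulated with LPS (250 ng/mL final) plus ATP (1.25 mM final); secreted IL-1B measured by AlphaLISA after 16 hr, decreased signal indicating inhibition.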
# TDP1 cell noCPT = qHTS for Inhibitors of human tyrosyl-DNA phosphodiesterase 1 (TDP1): qHTS in cells in absence of CPT; DT40 Tdp1-/- hTDP1 cells, no CPT, ATP luminescence, 48 h; Potency, µM (highest dose often 46.2 µM), hits mostly inhibitors; 15% of 420,000 active; AID 686978, 2013; also: nearly all actives have a fitted effect of over 55% in size
#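 Growth kinetics read by CellTiter-Glo luminescence after ≥48 hr at 37 °C. Cells: DT40 Tdp1-/- stably carrying human TDP1, 400 per well, compound exposure in the absence of CPT (DMSO vehicle).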
# TDP1 cell CPT = growth inhibition of DT40 Tdp1-/-;hTDP1 cells with camptothecin (screen for TDP1 inhibitors) | chicken DT40 Tdp1-/-;hTDP1 cells + 20 nM CPT, ATP luminescence, 48 h | Potency, µM (highest dose often 46.2 µM), most hits filed as inhibitors | 12% of 420,000 active; also: nearly all actives have a fitted effect of over 55% in size
#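 Chicken DT40 Tdp1-/- cells complemented with human TDP1, 400 cells/well, exposed to compounds plus 20 nM camptothecin for at least 48 h at 37 C; viability read as ATP content by CellTiter-Glo luminescence.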
# RORg inh = ROR gamma (mouse) transcription inhibition; P51450; Drosophila S2 Gal4-RORgamma UAS-luciferase reporter, 20 h; Potency, µM (titrated, usually from 53.6 µM), actives largely listed as inhibitors; 5.4% of 310,000 active; AID 2551; also: nearly all actives have a fitted effect of over 60% in size
# Target sequence (P51450 whole entry, looked up, the tested form may be a part): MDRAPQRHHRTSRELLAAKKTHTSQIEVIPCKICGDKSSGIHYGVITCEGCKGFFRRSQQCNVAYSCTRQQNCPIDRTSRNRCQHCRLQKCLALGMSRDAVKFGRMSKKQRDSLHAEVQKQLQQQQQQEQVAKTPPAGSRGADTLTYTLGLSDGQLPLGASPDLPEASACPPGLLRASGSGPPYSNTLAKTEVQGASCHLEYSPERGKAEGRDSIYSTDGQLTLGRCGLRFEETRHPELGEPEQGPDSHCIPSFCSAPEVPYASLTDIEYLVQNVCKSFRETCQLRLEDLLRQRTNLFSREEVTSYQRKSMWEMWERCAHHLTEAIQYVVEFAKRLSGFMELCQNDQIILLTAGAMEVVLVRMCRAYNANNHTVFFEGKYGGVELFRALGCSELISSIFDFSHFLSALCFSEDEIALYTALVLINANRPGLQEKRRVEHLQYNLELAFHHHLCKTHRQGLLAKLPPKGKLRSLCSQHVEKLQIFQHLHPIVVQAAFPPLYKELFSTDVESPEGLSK
#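 Stably transfected Drosophila Schneider cells are the test system, with ROR gamma fused to Gal4 and luciferase under UAS control; luminescence is read after 20 hr of 700 uM copper sulfate induction at ambient temperature.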
# VP16 counter = inhibits Gal4-VP16 luciferase reporter, ROR gamma counter-screen; Potency, µM (top dose mostly 53.6 µM), actives largely listed as inhibitors; 3.5% of 310,000 active; AID 2546; Drosophila S2 Gal4-VP16 UAS-luciferase, luminescence, 20 h;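 also: Gal4-VP16 expression switched on by copper sulfate through the metallothionein promoter; nearly all actives have a fitted effect of over 50% in size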
# ELG1 repair inh = inhibitors of ELG1-dependent DNA repair in HEK293T cells; HEK293T ELG1-luciferase reporter, luminescence, 16 h; DNA damage induced by 5-fluorouridine; 2.3% of 330,000 active; Potency, µM (highest dose often 46.1 µM), usual class: inhibitors; AID 504467; also: nearly all actives have a fitted effect of over 55% in size
#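 Cells (2,000 per well) received 5-fluorouridine plus test compound or DMSO and were incubated 16 hr at 37 °C, 5% CO2. Luciferase activity was read by luminescence 30 min after ONE-Glo addition; signal suppression marked inhibition of damage-induced ELG1 function.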
# Hits are given with their value; n = inactive; u = inconclusive; x = no result given; [ ] = another dose, or the depositor's remark. The list is not random: actives were taken first. Their share in the collection is about 21%. Unless noted, calls follow the shape of the dose curve; as a rule, active = well fitted curve in the direction sought with a large enough effect; inconclusive = small, poorly fitted or top-dose-only effect, or another doubt; inactive = no such curve, though single readings can be large; an effect the other way counts as inactive or inconclusive.
SMILES,IL-1B inflam inh,TDP1 cell noCPT,TDP1 cell CPT,RORg inh,VP16 counter,ELG1 repair inh
CCN(CC)C(=O)c1sc(NC(=O)C(C)Sc2nc(-c3ccccc3)cc(C(F)(F)F)n2)c(C(=O)OC)c1C (stereo not given),x,7.3µM,7.3µM,x,x,x
Cc1ccc2oc(-c3cccc(NC(=O)C4CCCO4)c3)nc2c1 (stereo not given),n,n,n,u,u,u
O=C(N/N=C/c1c[nH]c2ccccc12)C1COc2ccccc2O1 (stereo not given),n,13µM,10µM,n,n,u
COc1ccc(NC(=O)CC2S/C(=N\c3nccs3)N(C)C2=O)cc1 (stereo not given),n,n,n,n,n,n
COCC(=O)N1CCC[C@@]2(CCN(C(c3ccccc3)c3ccccc3)C2)C1,x,u,n,n,n,x
CCOC(=O)C1=C(C)NC(C)=C(C(=O)OCC)C1c1cn(-c2ccccc2)nc1-c1ccco1,n,u,n,n,n,n
Cc1csc2nc(COC(=O)c3ccc(NC(=O)c4ccccc4Br)cc3)cc(=O)n12,x,18µM,21µM,x,x,x
COc1c(OC(C)=O)ccc(/C=N\NC(=O)c2ccc(Br)cc2)c1[N+](=O)[O-],n,u,u,n,n,u
COC(=O)c1ccc(C(NC(=O)OCc2ccccc2)/C(=C/[C@@H](C)C(=O)N(C)C)c2cccnc2)cc1 (stereo not given in full),x,x,x,n,n,x
O=C1NC[C@@H](CCCCN2C[C@H](Cc3ccc(O)cc3)N(CCc3ccc(O)cc3)C(=O)C2=O)N(Cc2ccccc2)C1=O,n,n,n,x,x,x
CN(CC(=O)NCC1CCCCC1)CC(=O)Nc1ccccc1Br,n,u,n,x,x,n
O=C(NCc1ccco1)C1Cc2c(-c3cccc(F)c3)ccnc2O1 (stereo not given),n,1.3µM,0.82µM,x,x,x
COc1ccc(OC)c(Nc2ncc3c(n2)CCN(Cc2cc(OC)c(OC)c(OC)c2)C3)c1,x,7.31µM,5.8µM,x,x,x
CCOc1cccc(C(=O)NC(=S)Nc2ccc(N3CCN(CC)CC3)cc2)c1,u,23.1µM,u,11.2µM,u,u
Cc1ccc(CN2CCSc3ccc(C(=O)Nc4ccc(Cl)cc4)cc32)cc1,x,u,23µM,x,x,x
O=[N+]([O-])c1cccc(-c2nnn(C34CC5CC(CC(C5)C3)C4)n2)c1,n,18µM,u,n,n,n
Cc1ccc(NC(=O)CCNS(=O)(=O)c2cc(Br)cnc2N)cc1Cl,u,u,u,n,n,n
COc1ccc2nc(N/C(N)=N/C(=S)Nc3ccccc3)nc(C)c2c1,-87,8.2µM,26µM,0.79µM,4.5µM,u
CCOC(=O)N1CCN(S(=O)(=O)c2ccc(C(=O)Nc3sc4c(c3C(N)=O)CC(C)(C)NC4(C)C)cc2)CC1,n,n,n,n,n,n
Cc1cnc(C(=O)OC(C)C(=O)Nc2ccc(Oc3ccccc3)cc2)cn1 (stereo not given),n,n,n,x,x,u
Cn1ccc2c(-c3ccc(C(F)(F)F)cc3)cc3c(c21)C1CCC3O1 (stereo not given),n,16µM,23µM,x,x,x
O=C(CN1c2ccccc2S(=O)(=O)c2ccccc21)NCc1ccc(F)cc1,n,n,n,n,n,n
CC(C)NC(=O)Nc1nnc([C@H]2C[C@H](O)[C@@H](CO)O2)s1,n,n,n,x,x,x
COc1ccc2c(c1)c(=O)c(S(=O)(=O)c1ccc(Cl)cc1)cn2C,x,u,n,x,x,x
CC(C)CCN1C(=O)c2ccccc2C1c1nnnn1-c1ccc2c(c1)OCCO2 (stereo not given),n,16µM,23µM,x,x,x
SMILES,IL-1B inflam inh,TDP1 cell noCPT,TDP1 cell CPT,RORg inh,VP16 counter,ELG1 repair inh
CCC1(C)Cc2c(sc3nc(NN)n(C)c(=O)c23)CO1 (stereo not given),n,u,u,n,14.1µM,u
Cc1sc(NC(=O)CCl)c(C(=O)c2ccccc2)c1C,-98.2,9.2µM,18.4µM,n,n,u
O=C(NNC(=S)NC1CCCCC1)c1ccccc1Br,n,u,u,1.1µM,u,n
O=C(Nc1ccc2c(c1)OCO2)c1ccc([N+](=O)[O-])cc1[N+](=O)[O-],n,u,u,n,n,u
O=C1c2ccccc2C(=O)N1CCCc1cn(C[C@H]2CC[C@H](Cn3cc(CCCN4C(=O)c5ccccc5C4=O)nn3)O2)nn1,n,u,n,x,x,8.2µM
CN(C)CCCN(C(=O)c1cccs1)c1nc2ccc(F)cc2s1,x,u,16.4µM,x,x,x
Cc1cccc(NS(=O)(=O)c2ccc(-c3cnc(C4CC4)o3)cc2)c1C,n,0.0103µM,0.0073µM,n,n,n
CCCOc1ccc(CC(=O)NCc2ccco2)cc1OC,n,n,n,11.2µM,n,n
COc1ccc(C(=O)Nc2nccs2)cc1,n,n,n,n,n,u
COc1ccc(OC)c(NC(=O)CN2CCC(C(=O)c3ccc(C)cc3)CC2)c1,n,20.6µM,25.9µM,n[10 µM],n,20.6µM
O=C1/C(=C/c2ccncc2)CCc2ccccc21,-102,23µM,u,u,n,n
Cn1nccc1C(=O)NC1CCCc2c1cnn2-c1ccc(C(C)(C)C)cc1 (stereo not given),n,2.91µM,2.91µM,u,2.51µM,n
CC[C@H](C)[C@H](N)C(=O)N[C@@H](CCCCN)C(=O)N[C@H](C(=O)N[C@@H](C)C(=O)N[C@H](C(=O)O)C(C)C)C(C)C,x,x,x,n,n,x
Clc1ccc(CSc2nccn2Cc2ccccc2)cc1,-73,16µM,u,u,n,n
CCCn1cc(CN2CCC(n3nccc3NC(=O)C(OC)c3ccccc3)CC2)c(C)n1 (stereo not given),n,u,n,n,n,n
O=C(CNc1cccc(F)c1)N1CCc2ccccc2C1,n,n,n,n,n,u
Cc1cccc(C)c1NC(=O)C(c1ccc(Cl)cc1Cl)N1CCCCC1 (stereo not given),u,29µM,18µM,n,n,n
Cc1nn(CC(=O)NCc2ccccc2Cl)c(=O)c2cccn12,x,n,n,x,x,x
CC(=O)NC(=S)NNC(=O)C(c1ccccc1)c1ccccc1,n,21µM,13µM,6.3µM,n,u
Cc1cccc(NC(=O)CSc2nnc3[nH]c(=O)cc(-c4ccccc4)n23)c1C,x,n,u,x,x,x
O=C(CCc1c[nH]c2ccccc12)N1CCN(S(=O)(=O)c2ccc([N+](=O)[O-])cc2)CC1,n,u,u,x,x,x
COc1cc(OC)cc(-c2c(-c3cccs3)c3cc(-c4cc(OC)c(OC)c(OC)c4)ccc3n2C)c1,n,n,u,x,x,u
Cc1[nH]c2ccccc2c1C(=O)COC(=O)c1ccccc1SCC(=O)N1CCCC1,x,11µM,u,x,x,x
COc1cccc2c(SCC(=O)N/N=C/c3ccc(O)cc3O)cc(C)nc12,-88,10µM,u,u,n,n
Cc1cc(=O)[nH]c(SCC(=O)NN(c2ccccc2)c2ccccc2)n1,n,n,n,n,n,u
